From PubChem BioAssay AID624354 (Sanford-Burnham Center for Chemical Genomics, 2012)
Out of some 360,000 compounds screened, about 3,800 (1.1%) were called active. The sample holds actives, similar compounds and a random draw of the others, so the mix is not that of the screen.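 How the source made its calls: active means compounds causing at least 50% loss of cell viability in the single-dose screen, relative to plate controls; inactive means the rest.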

Assay: viability loss with TRAIL in NB7+C8 cells, primary screen, TRAIL sensitizer project, cell-based, ATPlite luminescence (AID 624354)
Details: at 10 µM, stronger effect = higher value

Row | SMILES | inhibition (viability loss, TRAIL sensitization)
1 | COc1ccc(OC)c(NC(=O)c2ccc3c(c2)C(=O)N(c2ccc(OC(C)=O)cc2)C3=O)c1 | -0.949% (inactive)
2 | Cc1noc(C)c1NC(=O)N(C)C[C@@H]1Oc2cc(Br)ccc2S(=O)(=O)N([C@@H](C)CO)C[C@H]1C | 8.07% (inactive)
3 | c1ccc2[nH]c(-c3nc4ccccc4[nH]3)nc2c1 | 69.4% (active)
4 | Clc1ccc(COn2c(-c3ccc(Cl)cc3Cl)nc3ncccc32)cc1 | 7.77% (inactive)
5 | O=C(Nc1ccc2c(c1)OCCO2)C(C1CC1)N1CCC(Cc2ccccc2)CC1 (configuration not stated) | 1.75% (inactive)
6 | CSc1cc(C)[nH]c(=O)n1 | -4.86% (inactive)
7 | Cc1ccc(-c2cn3cc([N+](=O)[O-])ccc3n2)cc1 | 56.8% (active)
8 | CN(C)CCNC(=O)c1cccc(-c2cnc3c(NC=O)cc(-c4cccc(C(F)(F)F)c4)cn23)c1 | 59.1% (active)
9 | CN(c1ccc2nc3ccccc3c(=O)n2n1)C1CCCCC1 | 91.9% (active)
10 | COc1cc(/C=C2\Oc3ccc(C#Cc4ccc(O)cc4)cc3C2=O)cc(OC)c1 | 64.7% (active)
11 | O=C(Nc1cccc2c1N(C(=O)c1ccco1)CCC2)c1ccco1 | -4.17% (inactive)
12 | COc1ccc(-c2cn3ccc(C)cc3n2)cc1 | 87.1% (active)
13 | NC(=O)c1ccc(N2CCOCC2)nc1 | -4.39% (inactive)
14 | CCOc1ccc2nc(N3CCCN(C(=O)Nc4ccccc4C)CC3)c(C#N)cc2c1 | 4.35% (inactive)
15 | Cc1ccc(S(=O)(=O)NCC2CCC(C(=O)N3CCOCC3)CC2)cc1 (configuration not stated) | -6.3% (inactive)
16 | CCC(=O)N(Cc1cc2ccccc2[nH]c1=O)c1ccc(OC)cc1 | -1.03% (inactive)
17 | COC(=O)[C@@]12C[C@@H](CC(=O)N3CCCCC3)C(=O)N(Cc3ccc4c(c3)OCO4)C1=CCC(C)(C)C2 | -12.6% (inactive)
18 | C=CCNC(=O)c1ccc2c3n(nc2c1)-c1ccc(C)cc1CO3 | 47.7% (inactive)
19 | CN(Cc1cccs1)C(=O)CN1C(=O)c2ccccc2S1(=O)=O | -16.6% (inactive)
20 | Cc1cnc(NC(=O)Cn2cnc3c2c(=O)n(C)c(=O)n3C)s1 | -2.16% (inactive)
21 | COc1ccc2oc(N)nc2c1 | 4.55% (inactive)
22 | COC(=O)Cc1[nH]n(-c2nc3ccccc3s2)c(=O)c1C(C)=Nc1ccc(OC)cc1 | 61.1% (active)

Row | SMILES | inhibition (viability loss, TRAIL sensitization)
23 | Cc1ccccc1C1CC(c2cccs2)=NN1S(C)(=O)=O (configuration not stated) | 1.64% (inactive)
24 | Cc1c(Nc2nc3ccccc3nc2NS(=O)(=O)c2cccs2)c(=O)n(-c2ccccc2)n1C | -7.01% (inactive)
25 | CCCCN1Cc2c(nc3cc(-c4ccccc4)[nH]n3c2=O)C1=O | -2.49% (inactive)
26 | CCCc1nn2c(=O)cc(CSCC(=O)Nc3cccc(C)c3)nc2s1 | -0.888% (inactive)
27 | COC(=O)CCSc1nccn1Cc1ccccc1 | -2.49% (inactive)
28 | O=C(Cc1ccccc1)N1CCN(S(=O)(=O)c2ccc([N+](=O)[O-])cc2)CC1 | -7.16% (inactive)
29 | O=C(Nc1ccc(Cl)cc1)c1cccc(OC(=S)N2CCOCC2)c1 | 12.3% (inactive)
30 | CCOc1cc(N2CCOCC2)c(OCC)cc1NC(=O)COc1cccc2cccnc12 | 53.6% (active)
31 | C=CCN(CC=C)C(=O)CN1C(=O)c2ccccc2C1=O | 36.5% (inactive)
32 | CCCCCc1c(-c2ccc(OC)c(OC)c2)ncn1CCc1ccccc1OC | 51.2% (active)
33 | CCOC(=O)N1CCN(C(=O)COC(=O)c2cccc(S(C)(=O)=O)c2)CC1 | -12.4% (inactive)
34 | OC(CNCc1ccc(Cl)c(Cl)c1)c1ccccc1 (configuration not stated) | 1.28% (inactive)
35 | NN=C(NN=Cc1ccccc1)c1ccccc1 | 12.4% (inactive)
36 | Cc1ccc(S(=O)(=O)N[C@H]2CCC[C@@H]2O)cc1 | 1.92% (inactive)
37 | O=C(CNC(=O)C(c1ccccc1)c1ccccc1)N/N=C\c1ccc2c(c1)OCO2 | 9.36% (inactive)
38 | CCc1nc2ccc(C(=O)Nc3cccc(OC)c3)cn2c1N(CCC(C)C)CCN(C)C | 15.5% (inactive)
39 | Oc1cccc2cc(-c3ccncc3)cnc12 | 47.7% (inactive)
40 | CCOc1ccc(/C=N\NC(=O)c2c(C)nc3cc(C)ccn23)cc1 | 7.46% (inactive)
41 | COc1ccc(C(=O)Nc2ccccc2C(=O)N/N=C/c2ccc(O)c(OC)c2)cc1 | 95.8% (active)
42 | O=C(O)c1c(NC(=O)N2CCCC2)sc2c1CCCC2 | 1.53% (inactive)
43 | COCOc1cccc(CN2CCC(C)(Oc3ccc(SC)cc3)C2)c1 (configuration not stated) | 10.9% (inactive)
44 | Cc1cccc(CC2(O)C(=O)Nc3ccccc32)n1 (configuration not stated) | -8.54% (inactive)

Row | SMILES | inhibition (viability loss, TRAIL sensitization)
45 | COc1ccccc1NC1=NC(c2ccc(Cl)cc2)N=C(N)N1 (configuration not stated) | -3.71% (inactive)
46 | CCCCC(=O)Nc1cc(C)c2c(=O)oc3ccccc3c2n1 | 58.6% (active)
47 | Cc1ccnc(N2C(=O)c3ccc([N+](=O)[O-])cc3C2=O)c1 | -23.1% (inactive)
48 | CCOc1ccc(N/C=C/C(=O)c2ccccc2)cc1 | 66.6% (active)
49 | CC(O)c1nc2c(c(=O)n(C)c(=O)n2C)n1C (configuration not stated) | -4.64% (inactive)
50 | Cc1ccc(-c2cc(C(=O)N/N=C/C=C/c3ccco3)c3ccccc3n2)cc1C | 61.5% (active)
51 | Cc1ccc(NC(=O)c2ccc(Oc3ncccn3)cc2)cc1 | 1.61% (inactive)
52 | CCCCc1c(-c2ccc(Cl)cc2)ncn1CCc1ccccc1OC | 31.8% (inactive)
53 | CCSCc1nc(N)nc(NCCc2ccccc2)n1 | -10.6% (inactive)
54 | C[C@@H](Nc1nc(-c2ccccc2)nc2c1oc1ccccc12)C(=O)O | -9.15% (inactive)
55 | CCN1CCC2(CCN(Cc3cn[nH]c3-c3ccc(OC)c(F)c3)C2)C1 (configuration not stated) | -3.56% (inactive)
56 | Cc1cc(O)ccc1NC1=CC(=O)CC(C)(C)C1 | 1.23% (inactive)
57 | Cc1nc2nc[nH]n2c(=O)c1NC(=O)c1cccc(OCC(C)C)c1 | -7.44% (inactive)
58 | CC(=O)c1ccc(S(=O)(=O)NC2CC(=O)N(c3ccc4c(c3)OCCO4)C2)cc1 (configuration not stated) | 2.78% (inactive)
59 | COc1ccc(N(C)S(=O)(=O)c2cccc3nsnc23)cc1 | -0.348% (inactive)
60 | Cc1ccc([N+](=O)[O-])cc1S(=O)(=O)N1CCCN(C)CC1 | 1.18% (inactive)
61 | COc1cc(NC(=O)c2[nH]cnc2C(N)=O)cc(C(=O)Nc2cccc(C(F)(F)F)c2)c1 | 86% (active)
62 | O=C1COc2c1ccc(O)c2O | -11.8% (inactive)
63 | N#Cc1ccc(OCc2nnc(-c3ccc([N+](=O)[O-])cc3)o2)cc1 | -1.32% (inactive)
64 | Cc1cc(C)c(S(=O)(=O)NN=C2c3ccccc3[C@H]3Cc4csc[n+]4[C@@H]23)c(C)c1 | -3.55% (inactive)
65 | Cn1cc([N+](=O)[O-])c(C(=O)Nc2ccc3c(c2)OCCO3)n1 | 23.6% (inactive)
66 | COc1ccc(Oc2c(Cl)cnn(-c3ccccc3)c2=O)cc1 | 89.7% (active)

Row | SMILES | inhibition (viability loss, TRAIL sensitization)
67 | Cc1nc2ccccc2n1C(=O)N1CCOCC1 | -8.36% (inactive)
68 | COc1ccc(C(=O)NC(Cc2ccc(OC(=O)c3ccc(OC)cc3)cc2)C(=O)O)cc1 (configuration not stated) | 7.3% (inactive)
69 | O=C(Nc1ccn(Cc2ccccc2)n1)c1n[nH]c([N+](=O)[O-])c1Cl | 62.6% (active)
70 | CC(=O)Nc1cccc(C(=O)OCN2C(=O)c3ccccc3C2=O)c1 | -5.54% (inactive)
71 | Cc1ccccc1CS(=O)(=O)CC1(O)CCN(C(=O)c2cccc(C(F)(F)F)c2)CC1 | 8.2% (inactive)
72 | COc1ccc(CC(N)c2csc(NC(=O)Cc3ccccc3)n2)cc1 (configuration not stated) | -6.08% (inactive)
73 | CCCn1nc(Oc2nc(NC(C)C)nc(N(C)C)n2)ccc1=O | -7.89% (inactive)
74 | CN1C(=O)[C@H]2[C@@H](/C=C/c3ccccc3)N3C(=O)CN(Cc4ccc(-c5ccccc5)cc4)C(=O)[C@@]3(C)[C@H]2C1=O | 7.89% (inactive)
75 | CN(Cc1ccccc1)C(=O)COC(=O)/C=C/c1ccc2c(c1)OCO2 | -10.8% (inactive)
76 | Cc1cccc(N2Cc3ccccc3C2=NC(=O)c2ccc(Cl)nc2)c1 | 4.62% (inactive)
77 | CCOc1ccccc1/C=N/Nc1nc2ccccc2o1 | -8.7% (inactive)
78 | Cc1cc(C)cc(OCC(=O)Nc2ccc(N3CCOCC3)cc2N2CCOCC2)c1 | 6.27% (inactive)
79 | O=C1OCCN1C(=O)[C@H]1[C@H](c2ccc(Cl)cc2)C(c2cccc(Cl)c2)=NN1c1ccc(Br)cc1 | -0.36% (inactive)
80 | COc1cc(C(=O)N(C)Cc2cccc(OC)c2OC)ccc1OCC(=O)Nc1cccc(C(F)(F)F)c1 | 28.6% (inactive)
81 | Cc1csc(SCC(=O)Nc2ccc(C)c(S(=O)(=O)N(C)C)c2)n1 | 1.13% (inactive)
82 | O=C(Nc1ccc(Cl)cn1)c1ccc2c(c1)OCCO2 | 64% (active)
83 | CC1(C)CC(=O)C=C(NC2CC(C)(C)NC(C)(C)C2)C1 | -7.42% (inactive)
84 | Cc1cccc(C)c1NC(=O)C(c1cccc2ccccc12)n1c(=O)c(-c2ccco2)nc2ccccc21 (configuration not stated) | -6.27% (inactive)
85 | CC(=O)NNc1cc(=O)c2c(=O)n(C)c(=O)n(C)c2[nH]1 | 7.17% (inactive)
86 | COc1ccc(CN2CC(C(=O)NCCc3ccc(Cl)cc3)CC2=O)cc1 (configuration not stated) | 10.4% (inactive)
87 | Cc1ccccc1C(OCCN(C)C)C1CCCCC1 (configuration not stated) | -0.767% (inactive)
